Screening data (PubChem)
Shn3 3UTR inh = reduces Shn3 3'UTR luciferase signal in osteoblasts; Clone20 osteoblast Shn3 3'UTR firefly luciferase, 24 h; inhibition, % at 12.5 µM; actives 0.52% (n = 360,000); AID 588674;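 active = mean inhibition of at least 75% with every replicate also reaching 75%; inconclusive = mean inhibition at least 75% but some replicate below; inactive = mean inhibition below 75%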
TAG inh = inhibitors of triacylglycerol accumulation; H9c2 cells, Nile Red lipid (TAG) fluorescence; cells loaded with 200 µM oleic acid; inhibition, % at 12.5 µM; actives 0.66% (n = 230,000);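 active = pattern-corrected inhibition of lipid staining of at least 50% with the nuclear-stain viability signal not falling by more than 50%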
Jurkat NFkB inh = lowers PMA/ionomycin-induced NF-kB signal in Jurkat cells | actives 0.53% (n = 330,000) | AID 435003 | PMA/ionomycin-induced NF-kB luciferase reporter, luminescence | inhibition, % at 4 µM; in the data active = inhibition above about 50%
697 NFkB inh = inhibitors of the PMA/ionomycin-induced NF-kB reporter in 697 B cells. actives 0.33% (n = 330,000). inhibition, % at 4 µM. 697 B-cell NF-kB luciferase reporter, 16 h; in the data active = inhibition above about 35%
Gli-Sufu block = antagonists of Gli-Sufu signaling; Sufu-KO-LIGHT fibroblasts, Gli luciferase reporter luminescence; inhibition, % at 5 µM; actives 0.74% (n = 340,000);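 active = inhibition above about 55%, limit read from the data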
aSyn UTR inh = MLPCN primary screen, SNCA 5' untranslated region; AID 1813; inhibition, % (tested at 7.5 µM); alpha-synuclein 5'UTR reporter, inhibitor activity; actives 0.82% (n = 300,000); in the data active = inhibition above about 60%; inconclusive = no clear call, values can overlap the other calls;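 also: H4 neuroglioblastoma cells stably carrying SNCA 5'UTR luciferase fusion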
Of the large screens only hits and unclear results are named; the others gave an inactive call. Most compounds without a hit are left out; they make up all but 2.3% or so of the library.

Cc1ccc(OCC(=O)NCc2ccc3c(c2)OCO3)c([N+](=O)[O-])n1	none
C=C1[C@@H](C)C2[C@H](Cc3ccccc3)NC(=O)[C@]23OC(=O)CC[C@H](O)CCC[C@H](C)C/C=C/[C@H]3[C@@H]1O (stereo partly drawn)	aSyn UTR inh 80.4 (no result: Shn3 3UTR inh, TAG inh, Jurkat NFkB inh, 697 NFkB inh, Gli-Sufu block)
Cc1occc1C(=O)Nc1cc(=O)n(C)c(=O)n1C	none
COc1cc(CN2CCN(CC#Cc3ccccc3)CC2CCO)cc(OC)c1 (stereo not drawn)	Gli-Sufu block 56.8
Cc1ccc(-c2c(C)nn3c(N4CCOCC4)cc(C)nc23)cc1	Gli-Sufu block 56 (no result: TAG inh)
CCCC(=O)NC(c1cccs1)c1cc(Cl)c2cccnc2c1O (stereo not drawn)	aSyn UTR inh 99
COc1ccc(CCNC(=O)C2CCC(CNS(=O)(=O)c3ccccc3)CC2)cc1OC (stereo not drawn)	none (no result: Shn3 3UTR inh, TAG inh, Gli-Sufu block)
CCOC(=O)N1CCN(C(=O)c2ccc(Cn3c(=S)[nH]c4cc5c(cc4c3=O)OCO5)cc2)CC1	none
COc1ccc(-c2nnc3sc(C4CCCCC4)nn23)cc1OC	aSyn UTR inh 65
Cc1c(C(=O)Nc2cccc(C(F)(F)F)c2)oc2ccc(S(=O)(=O)N3CCOCC3)cc12	Shn3 3UTR inh 88.0 (no result: TAG inh, aSyn UTR inh)
CSCCC(NS(=O)(=O)c1ccc(Cl)cc1)C(=O)OCc1cccc(Cl)c1 (stereo not drawn)	none
CCOC(=O)CSc1nc(-c2ccccc2)nc2c1oc1ccccc12	none (no result: TAG inh)
Cc1cc(=O)oc2cc(OCC(=O)N/N=C/c3ccccc3O)ccc12	none (no result: TAG inh)
CCC(C)c1ccc(S(=O)(=O)N2CCN(C(=O)c3ccc(Cl)c(S(=O)(=O)N4CCOCC4)c3)CC2)cc1 (stereo not drawn)	Shn3 3UTR inh 90 (no result: Jurkat NFkB inh, 697 NFkB inh, aSyn UTR inh)
COc1cccc(/C=N/Nc2nc3ccccc3[nH]2)c1O	Shn3 3UTR inh inconclusive, TAG inh 59.1
Oc1ccc(C=NNc2ccccn2)c(O)c1	Shn3 3UTR inh 86.1, TAG inh 52.6 (no result: Jurkat NFkB inh, 697 NFkB inh, aSyn UTR inh)
Cc1ccc(Oc2c(C(N)=O)cc([N+](=O)[O-])cc2[N+](=O)[O-])cc1	Shn3 3UTR inh 93.5 (no result: TAG inh)
CCN1C(=O)[C@H]2[C@@H](c3ccc(OC)cc3)N[C@]3(CCCN(Cc4ccc(OC)cc4)C3=O)[C@H]2C1=O	none (no result: Jurkat NFkB inh, 697 NFkB inh, Gli-Sufu block, aSyn UTR inh)
CCN(CC)CCCNC1=C(Cl)C(=O)c2ccccc2C1=O	aSyn UTR inh 76
CN(C)S(=O)(=O)c1cccc(N=c2scc(-c3ccc4c(c3)NC(=O)CO4)n2CC2CCCO2)c1 (stereo not drawn)	Shn3 3UTR inh 86
NS(=O)(=O)c1ccc(NC(=O)CSc2n[nH]c(=O)n2C2CC2)cc1	none (no result: aSyn UTR inh)
O=C(c1cc(COc2ccc3ncccc3c2)on1)N1CCC(O)CC1	none
O=C(NNC1=Nc2ccccc2SC1)c1ccc(Cl)cc1	aSyn UTR inh 96.2
COC(=O)Cn1cccc1C(=O)c1ccccc1	none (no result: TAG inh, aSyn UTR inh)
CN(CC(=O)Nc1cccc(S(=O)(=O)N2CCOCC2)c1)CC(=O)Nc1ccc(Cl)c(C(F)(F)F)c1	Shn3 3UTR inh 88.1
CCn1cc([N+](=O)[O-])c(C(=O)N2N=C(c3ccc4ccccc4c3)CC2c2cc(Br)ccc2O)n1 (stereo not drawn)	TAG inh 56
Cc1sc2cc3c(c(C(=O)c4ccccc4)[n+]2c1C)-c1cccc2cccc-3c12	Gli-Sufu block 70 (no result: Shn3 3UTR inh, TAG inh, Jurkat NFkB inh, 697 NFkB inh)
CCC(=O)/C=C1/Sc2ccccc2N1CC	none
O=C(C1CCN(CCc2ccccc2)CC1)N1CCOCC1	none (no result: Jurkat NFkB inh, 697 NFkB inh, aSyn UTR inh)
Cn1cnc([N+](=O)[O-])c1NCc1ccccc1	none
Cc1ccc(/C=N/Nc2nncc(-c3ccccc3)n2)o1	none (no result: TAG inh)
Cc1cc(Cl)c(S(=O)(=O)N2CCCC2)cc1OCC(=O)NC1CCCCC1	none (no result: TAG inh)
CC1CCN(CCNC(=O)c2ccc3c(=O)n(Cc4ccc(Cl)cc4)c(=S)[nH]c3c2)CC1	aSyn UTR inh 98 (no result: TAG inh)
Cn1nnnc1Sc1ncnc2scc(-c3cccc(Br)c3)c12	TAG inh 67 (no result: aSyn UTR inh)
CCN(CC)c1ccc(/C=N/NC(=O)CNC(=O)C2COc3ccccc3O2)c(O)c1 (stereo not drawn)	Shn3 3UTR inh 90.1
Cc1cc2[nH]c3c(c[n+](C)c4ccccc34)c2cc1C	TAG inh 127.3, aSyn UTR inh 101.2
CCOC(=O)/C=C1\SCC(=O)N1CC(=O)NC(c1ccccc1)c1ccccc1	none (no result: TAG inh)
COc1ccccc1N1CCN(C(=O)C2CC2)CC1	none
O=[N+]([O-])c1c(NCCCO)cc(Sc2nc3ccccc3s2)c2nonc12	Shn3 3UTR inh 90.2 (no result: TAG inh)
COCCn1c(SCC(=O)c2c[nH]c3ccccc23)nnc1-c1ccncc1	none (no result: TAG inh)
CCOC(=O)c1c(C)[nH]c(C(C)=O)c1C	none
O=S(=O)(NC1=NCCCCC1)c1ccc(F)cc1	none
CCCCOC(=O)Nc1ccccc1C(=O)N1CCCC1	none (no result: TAG inh)
Cc1csc(N/N=C/c2ccccn2)n1	aSyn UTR inh 69
NC1=NC[C@@H](CC2CCCCC2)N1CCc1cc(C(F)(F)F)cc(C(F)(F)F)c1	Shn3 3UTR inh 97 (no result: aSyn UTR inh)
COc1cc(C(=O)Nc2ccc(C)cc2)c2ccccc2n1	aSyn UTR inh 82 (no result: TAG inh, Gli-Sufu block)
C=CCn1c(SCc2c(C)noc2C)nc2sc3c(c2c1=O)CCCCC3	aSyn UTR inh 65 (no result: TAG inh)
COP(=O)(OC)c1ccc(NCc2cc(O)ccc2O)cc1	none (no result: Jurkat NFkB inh, 697 NFkB inh, aSyn UTR inh)
Cc1ccc(-n2ncc(C#N)c2/N=C/N2CCCCCC2)cc1	none
CCOC(=O)CSc1nc2ccc(NC(C)=O)cc2s1	none
CC(C)CCc1noc(CN2CCN(CC(=O)NC(C)C)CC2)n1	none
Cc1cc(N)c2cc(NC(=O)/C=C/c3ccccc3Cl)ccc2n1	aSyn UTR inh 107 (no result: Shn3 3UTR inh)
Cc1ccc(CN2CC(C(=O)Nc3ccc(S(=O)(=O)Nc4cc(C)nc(C)n4)cc3)CC2=O)cc1 (stereo not drawn)	none
COc1ccc(N(C(=O)c2ccncc2)S(=O)(=O)c2ccccc2)cc1	none
Cc1onc(-c2c(Cl)cccc2Cl)c1C(=O)Nc1nc(C(C)(C)C)cs1	aSyn UTR inh 79.6
c1ccc(-c2ncc3c(ccc4ccccc43)n2)cc1	aSyn UTR inh 68.1 (no result: TAG inh)
O=C(COc1ccccc1)NC(=S)Nc1ccc2c(c1)Cc1ccccc1-2	none (no result: TAG inh)
Cc1ccc(NC(=O)C2CCN(S(=O)(=O)c3ccc4c(c3)NC(=O)C(C)S4)CC2)cc1Cl (stereo not drawn)	Shn3 3UTR inh 89, Gli-Sufu block 60 (no result: TAG inh)
CCCCc1ccc(-c2nc(-c3ccncc3)no2)cc1	aSyn UTR inh 91
Cc1ccc(C(=O)N2CCN(c3ncnc4c(-c5ccccc5)nsc34)CC2)cc1	none (no result: Shn3 3UTR inh, TAG inh, Gli-Sufu block)
O=S1(=O)C=C(Oc2ccc(F)cc2)c2ccccc21	none
O=C1C=C(c2ccccc2)C(=O)N1Nc1ccccc1	none
O=C(c1ccccc1F)N1CCCc2ccccc21	none
COc1ccccc1N(O)C1CC(=O)N(c2ccc(F)cc2)C1=O (stereo not drawn)	Shn3 3UTR inh 95
